Data published in PubChem BioAssay AID540254 (Southern Research Specialized Biocontainment Screening …, 2011).
Screen size: about 1,800 compounds; fewer than 10 were called active. No rule for the calls is given here. These entries were drawn from the full list. Results with a measured potency or affinity are listed apart.

experiment: antiviral activity against H1N1 influenza, dose response, cell-based, strain KY180 (AID 540254); conditions: H1N1 KY180 influenza antiviral cell-based screen; series mostly up to 40 µM; inhibition: at the top concentration

Row | SMILES | inhibition
1 | O=C(CSc1ccc(-c2ccccn2)nn1)Nc1ccc(F)c(F)c1 | 0.25% (inactive)
2 | COc1ccc(N2CCN(C(=O)CCC(=O)N3CCOc4ccc(Cl)cc43)CC2)cc1 | -1.47% (inactive)
3 | Cc1ccc2ccc3cccnc3c2n1 | -2.01% (inactive)
4 | Cc1noc(/C=C/N(C)C)c1S(=O)(=O)N1CCCC(C(=O)NC2CCCCC2)C1 (configuration not stated) | 2.53% (inactive)
5 | COc1ccc(N=Nc2cc(OC)c(N)cc2OC)cc1 | -1.51% (inactive)
6 | O=C(NC(=S)NNC(=O)c1ccccc1O)c1ccco1 | 1.27% (inactive)
7 | CC1COCC(C)N1C1=C(Cl)C(=O)c2ccccc2C1=O (configuration not stated) | -2.95% (inactive)
8 | COc1ccccc1N1CCN(C2CCCN(C(=O)c3cccc(-c4ccco4)c3)C2)CC1 (configuration not stated) | -2.46% (inactive)
9 | Clc1ccc(-c2ccc(-c3nn4c(-c5ccco5)nnc4s3)o2)cc1 | -2.46% (inactive)
10 | CCCCCn1cnc2c(sc3nc4c(cc32)CSC(C)(C)C4)c1=O | 0% (inactive)
11 | CCN(CC)C(=O)C1CCCc2c1[nH]c1ccc(Cl)cc21 (configuration not stated) | -1.51% (inactive)
12 | CC(NC(=O)C(=O)NN=C1CCCCCCC1)c1ccccc1 (configuration not stated) | -0.5% (inactive)
13 | COc1ccc(NC(=O)CSc2n[nH]c(-c3ccccn3)n2)cc1 | -3.8% (inactive)
14 | O=C(N/N=C/c1c(O)n(C2CC2)c(=S)[nH]c1=O)c1ccccc1O | 0.56% (inactive)
15 | Cc1ccc(NC(=O)CSc2nnc(C)c(=O)n2N)c(C)c1 | 1.57% (inactive)
16 | Cc1ccc(CN2CCC(n3nccc3NC(=O)CCCc3ccccc3)CC2)o1 | 0% (inactive)
17 | O=C1CCCN1CC(=O)N1CCCC(N2CCN(c3cccc(Cl)c3)CC2)C1 (configuration not stated) | 0.67% (inactive)
18 | CCNC(=O)CC1C(=O)N(c2ccc(F)cc2)C(=O)N1Cc1ccc(OC)cc1 (configuration not stated) | 1.27% (inactive)
19 | O=C1C=C(c2c(O)ccc3ccccc23)c2ccccc2C1=O | -2.46% (inactive)
20 | CCOC(=O)C1=C(C)n2c(s/c(=C/c3cccc([N+](=O)[O-])c3)c2=O)=NC1c1ccc(O)c(OC)c1 (configuration not stated) | -1.27% (inactive)
21 | CCC(C(=O)N/N=C(\C)c1cccnc1)c1ccccc1 (configuration not stated) | 0.98% (inactive)
22 | CN(CCCC(=O)O)c1ccc(N=Nc2ccc([N+](=O)[O-])cc2)cc1 | 0% (inactive)

Row | SMILES | inhibition
23 | COc1cccc(C(=O)NN2c3ccccc3CCc3ccccc32)c1 | 0% (inactive)
24 | N#C/C(=C/c1cn(-c2ccccc2)nc1-c1cccc(OCc2ccc(F)cc2)c1)C(=O)NCCCn1ccnc1 | -5.59% (inactive)
25 | CC1NC(=O)NC1CCCCCC(=O)Nc1ccc(F)c(Cl)c1 (configuration not stated) | 0% (inactive)
26 | CCOC(=O)C(C(C)=O)c1c(Br)c(O)c(O)c2c(C(=O)c3ccc(C)cc3)coc12 (configuration not stated) | -2.53% (inactive)
27 | Cc1ccc(-n2c(SCC(=O)NCc3ccco3)nc3c([nH]c4ccccc43)c2=O)cc1 | -0.49% (inactive)
28 | CC(C)CC1Nc2ncnc(N3CCN(c4ccccc4)CC3)c2N(Cc2ccccc2)C1=O (configuration not stated) | -0.56% (inactive)
29 | C[C@@H](C(=O)Nc1nc(-c2ccccn2)cs1)N1C(=O)C2CCCCC2C1=O (some centres not stated) | 0.5% (inactive)
30 | COc1ccc(C2(c3ccc(OC)cc3)NC(=O)N(CC(=O)Nc3ccc(OC(F)F)cc3)C2=O)cc1 | -2.95% (inactive)
31 | Cn1nc(CC(=O)NC2CCCCCC2)c2ccccc2c1=O | 1.25% (inactive)
32 | O=C(CCS(=O)(=O)c1ccc(F)cc1)Nc1nc(-c2ccccn2)cs1 | -4.7% (inactive)
33 | COc1ccc(C2C(C#N)=C(N)Nc3onc(C(C)(C)C)c32)c(OC)c1 (configuration not stated) | 0.25% (inactive)
34 | Oc1cccc(/C=N/NC(=S)Nc2cccnc2)c1O | 0.22% (inactive)
35 | CCOC(=O)c1c(C)[nH]c(C(=O)N/N=C/c2cc([N+](=O)[O-])ccc2O)c1C | -1.27% (inactive)
36 | Cc1[nH]c2ccccc2c1C(c1ccccn1)c1c(C)[nH]c2ccccc12 | 0.5% (inactive)
37 | Cc1[nH]c2ccccc2c1SCC(=O)N1CCOCC1 | 1.25% (inactive)
38 | Cc1ccc(S(=O)(=O)NCc2ccc3c(c2)cc(C)n3C)cc1 | -2.91% (inactive)
39 | O=C(Nc1nc(-c2ccccn2)cs1)C1COc2ccccc2O1 (configuration not stated) | -1.68% (inactive)
40 | CC(=O)N/N=C(\C)c1cccc(NC(=O)c2cccs2)c1 | 0% (inactive)
41 | O=C(Nc1nc2c(s1)CCCC2)C1COc2ccccc2O1 (configuration not stated) | -1.12% (inactive)
42 | Cn1c(=O)c2[nH]c(NN=Cc3ccc(Br)cc3)nc2n(C)c1=O | -1.47% (inactive)
43 | COc1ccc(C(=O)NC(=S)NNC(=O)c2cnccn2)cc1OC | 0.25% (inactive)
44 | COC(=O)c1ccccc1NC1=C/C(=N\S(=O)(=O)c2ccc(C(=O)O)cc2)c2ccccc2C1=O | -2.51% (inactive)

Row | SMILES | inhibition
45 | CCNC(=S)NNC(=O)c1ccccn1 | 1.27% (inactive)
46 | O=c1c2ccccc2ncn1Cc1ccco1 | 0.5% (inactive)
47 | Oc1c(CN2CCCCC2)ccc2cccnc12 | -2.01% (inactive)
48 | COCc1cc(C)nc(SCC(=O)Nc2ccc3c(c2)n(C)c(=O)n3C)c1C#N | -0.56% (inactive)
49 | Nc1ccccc1C(=O)NCc1ccc(Cl)cc1 | -1.27% (inactive)
50 | Nc1nc(SCc2ccc([N+](=O)[O-])cc2)nc2nc3c(cc12)CCCC3 | 1.97% (inactive)
51 | CCN(CC)CCNc1nc2cc(OC)c(OC)cc2c2nc(-c3ccccc3)nn12 | -5.15% (inactive)
52 | Cc1cc(N(C)N)nc(NC(=O)NS(=O)(=O)c2ccccc2Cl)n1 | -0.5% (inactive)
53 | Cn1cc(S(=O)(=O)Nc2ccc(Br)cc2F)c(=O)n(C)c1=O | 1.97% (inactive)
54 | O=C(NCC1CCCO1)C(=O)N/N=C/c1cc(Cl)ccc1O (configuration not stated) | 1.27% (inactive)
55 | O=C(NCCCN1CCOCC1)C(=O)N/N=C/c1ccccc1O | 0% (inactive)
56 | Cc1ccc(OCCn2c(C3CC(=O)N(Cc4ccccc4)C3)nc3ccccc32)cc1 (configuration not stated) | -2.51% (inactive)
57 | CCOC(=O)c1cnc(-n2[nH]c(C)c(Cc3ccccc3)c2=O)[nH]c1=O | 0.56% (inactive)
58 | Cc1ccc(C(c2nnnn2Cc2cccs2)N2CCN(Cc3ccc4c(c3)OCO4)CC2)cc1 (configuration not stated) | -2.95% (inactive)
59 | COc1cc(/C=C2\SC(c3ccccc3)=NC2=O)cc(Cl)c1O | 0.56% (inactive)
60 | COC(=O)C1CCN(C(=O)Cc2ccc(C)cc2)CC1 | 0.5% (inactive)
61 | COc1ccc(Cc2nnc(N/N=C/c3ccc(O)cc3)[nH]c2=O)cc1OC | -1.51% (inactive)
62 | CC1CC(=O)N(C)c2ccc([N+](=O)[O-])cc2N1 (configuration not stated) | 1.12% (inactive)
63 | O=C(c1cc2ccccc2o1)N1CCCCCC1 | 2.01% (inactive)
64 | COc1cc(OC)cc(C(=O)NC(=S)NNC(=O)c2cnccn2)c1 | -1.68% (inactive)
65 | CC1CCCC(C)N1c1nnc(NC(=O)Cn2c(=O)oc3ccccc32)s1 (configuration not stated) | -1.97% (inactive)
66 | Fc1ccc(-[n+]2nc(Nc3ccccc3)sc2-c2c(Cl)cccc2Cl)cc1 | -2.01% (inactive)

Row | SMILES | inhibition
67 | CC1NC(=O)NC1CCCCCC(=O)Nc1ccc(F)cc1 (configuration not stated) | 1.57% (inactive)
68 | CCc1nnc(SCC(=O)N2CCc3ccccc32)n1CC | 2.46% (inactive)
69 | O=C(CNCc1ccccn1)Nc1cc(S(=O)(=O)N2CCCCC2)ccc1Cl | 0% (inactive)
70 | Cc1nc2sccn2c(=O)c1S(=O)(=O)N1CCN(c2ccc(F)cc2)CC1 | 4.25% (inactive)
71 | O=C1NC(c2ccccn2)Nc2sc3c(c21)CCC3 (configuration not stated) | -1.47% (inactive)
72 | COc1cccc(/C=N/NC(=O)CCCC(=O)NC2CCCCC2)c1 | 1.47% (inactive)
73 | CCOC(=O)Cn1c(=O)oc2cc(S(=O)(=O)NCc3ccccn3)ccc21 | -0.67% (inactive)
74 | COc1cccc(C2c3c(oc4ccc(Cl)cc4c3=O)C(=O)N2c2cc(C)on2)c1OC (configuration not stated) | -1.57% (inactive)
75 | CC(/C=N/NC(=O)c1ccc(Cn2cc([N+](=O)[O-])cn2)o1)=C\c1ccccc1 | 1.97% (inactive)
76 | CCOc1ccc(C(=O)NCCn2cc(SCC(=O)Nc3cc(C)on3)c3ccccc32)cc1 | 0.56% (inactive)
77 | O=C(N/N=C/c1ccc([N+](=O)[O-])cc1)c1ccccc1OCc1ccccc1 | -1.01% (inactive)
78 | CC(=O)Cc1nsc(NC(=O)c2ccc(-c3cc(C(F)(F)F)ccc3Cl)o2)n1 | -0.56% (inactive)
79 | CCCCC(=O)NC(c1ccc(N(C)C)cc1)c1ccc2cccnc2c1O (configuration not stated) | 0% (inactive)
80 | CC(C)COC(=O)c1ccc2c(c1O)C(=O)c1ccccc1C2=O | -1.12% (inactive)
81 | CCOC(=O)CCSCC(=O)Nc1nnc(C)s1 | 1.27% (inactive)
82 | O=C(CSc1ccccc1)Nc1nnc(/C=C/c2ccccc2)s1 | 0.25% (inactive)
83 | COc1ccc(C(CNC(=O)CN2C(=O)NC3(CCCC3)C2=O)N(C)C)cc1 (configuration not stated) | 4.02% (inactive)
84 | COc1ccc(C(=O)COC(=O)CN2CC(=O)Oc3ccccc32)cc1Br | -1.97% (inactive)
85 | O=C(NC1CCCC1)C(c1cccnc1)N(C(=O)c1csnn1)c1ccccc1Cl (configuration not stated) | 0.22% (inactive)
86 | CCOC(=O)C1=C(C)N(C)C(C)=C(C(=O)OCC)C1c1ccncc1 | 13.2% (inactive)
87 | O=[N+]([O-])c1ccc(CSc2ccc(-c3ccccn3)nn2)cc1 | -1.01% (inactive)
88 | O=C(NN=C1CCCCCC1)c1cccs1 | 2.53% (inactive)

Row | SMILES | inhibition
89 | CCOC(=O)C1CCN(c2c(NC3CCCCCCC3)c(=O)c2=O)CC1 | -1.12% (inactive)
90 | CC(C)C(=O)N(c1cc2sc(=O)oc2c2ccccc12)S(=O)(=O)c1cccs1 | -1.27% (inactive)
91 | CN1C(=O)/C(=C\c2cc(N=Nc3ccccc3)ccc2O)SC1=S | -0.25% (inactive)
92 | CCCC(=O)OC(C(=O)Nc1cc(C(F)(F)F)ccc1Cl)c1ccccc1 (configuration not stated) | 0% (inactive)
93 | Cc1ccccc1-c1nc(CN2CCC(C(=O)N3CCC(C(N)=O)CC3)CC2)c(C)o1 | 7.38% (inactive)
94 | O=C(O)c1ccc(-n2nnnc2Oc2cccc3cccnc23)cc1 | 1.51% (inactive)
95 | Cc1ccc(NC(=O)C2CCCN(c3ncccn3)C2)cc1F (configuration not stated) | -0.5% (inactive)
96 | CN(C)S(=O)(=O)c1cccc(NC(=O)CNCc2ccccn2)c1 | 1.97% (inactive)
97 | COc1ccc(C)cc1NC(=O)CSc1ccc(-c2ccccn2)nn1 | -1.27% (inactive)
98 | COc1ccc(N2CCN(CCCNC(=O)c3cc4sccc4n3C)CC2)cc1 | 0% (inactive)
99 | COc1ccc(N2CCN(CCCNS(=O)(=O)c3ccc4c(c3)oc(=O)n4C)CC2)cc1 | 1.27% (inactive)
100 | COc1ccc(N2CCN(C(=O)c3cccc(Cn4cc(Cl)cn4)c3)CC2)cc1 | -2.53% (inactive)
101 | COc1ccccc1-c1c(C)nn2c(N3CCN(Cc4ccccc4)CC3)cc(C)nc12 | -5.59% (inactive)
102 | Cc1ccc(C)c(N=Nc2nc3ccccc3n2C)c1 | -0.25% (inactive)
103 | NS(=O)(=O)c1ccc(NC(=O)Nc2ccc3c(c2)OCO3)cc1 | 0% (inactive)
104 | COc1ccc(/C=N\NC(=O)c2cc(O)c(O)c(O)c2)cc1COc1ccc(C(=O)OCC(C)C)cc1 | -1.01% (inactive)
105 | Cc1ccc(-c2csc(NC(=O)c3cccc(N4C(=O)CCC4=O)c3)n2)o1 | -0.25% (inactive)
106 | Cc1cc2cc(CNC(=O)c3ccc(S(=O)(=O)N4CCCC4)cc3)ccc2n1C | 1.97% (inactive)
107 | Cc1cc(C)c(NN=c2c(=O)c3ccccc3c2=O)c(C)c1 | -0.56% (inactive)
